Potency data for 33 molecules are collected here from PubChem BioAssay (Tox21).

Inconclusive results are not listed. A call without a number means that no potency is given here. The source made the active and inactive calls. Unless noted, calls come from the whole dose curve.
Potency is the fitted concentration of half-maximal effect.

One assay in a line: qHTS assay for small molecules that induce genotoxicity in human embryonic kidney cells expressing luciferase-tagged ATAD5 (AID 651632; active = well fitted activation curve with a large enough effect in the repeat runs; note: nearly all actives have a fitted effect of over 15% in size). Conditions: HEK293T ATAD5-luciferase induction, 16 h; series mostly up to 83.3 µM. The method in brief:
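HEK293T cells carrying a luciferase reporter tagged to ATAD5 were exposed to compound or DMSO vehicle for 16 hr at 37C, 5% CO2. Amplite was added, and after 30 min at room temperature luciferase activity was read as a marker of ATAD5 induction.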
With `CCC(=O)O[C@@H]1CC(=O)O[C@H](C)C/C=C/C=C/[C@H](O)[C@H](C)C[C@H](CC=O)[C@H](O[C@@H]2O[C@H](C)[C@@H](O[C@H]3C[C@@](C)(O)[C@@H](OC(=O)CC)[C@H](C)O3)[C@H](N(C)C)[C@H]2O)[C@H]1OC`, the Potency result was “inactive”.
Regarding `CCCCC(=O)OCC(=O)[C@]1(O)Cc2c(O)c3c(c(O)c2[C@@H](O[C@H]2C[C@H](NC(=O)C(F)(F)F)[C@H](O)[C@H](C)O2)C1)C(=O)c1c(OC)cccc1C3=O`, the Potency was 3.35 µM (active).
For the molecule `CC(C)N=c1cc2n(-c3ccc(Cl)cc3)c3ccccc3nc-2cc1Nc1ccc(Cl)cc1`, the Potency result was “inactive”.
Same read-out and setting: under `CC(C)(C)c1ccc(CN2CCN(C(c3ccccc3)c3ccc(Cl)cc3)CC2)cc1` (stereo not given) stands “inactive”; under `CCCCCCCCCCCCCC[n+]1ccc(C)cc1`, “inactive”.
The same measure, in the same setting: under `CCC(=O)c1ccc2c(c1)N(CCCN1CCN(CCO)CC1)c1ccccc1S2` stands “inactive”; under `O=C(O)c1c(Cl)c(Cl)c(Cl)c(Cl)c1-c1c2cc(I)c(=O)c(I)c-2oc2c(I)c(O)c(I)cc12`, “inactive”; under `C=Cc1c(C)c2cc3nc(cc4[nH]c(cc5nc(cc1[nH]2)C(C)=C5CCC(=O)OC)c(CCC(=O)O)c4C)[C@@]1(C)C3=CC=C(C(=O)OC)[C@H]1C(=O)OC`, “inactive”.
Regarding `O=C1CSC2(CCN(CCCN3c4ccccc4Sc4ccc(Cl)cc43)CC2)N1`, the Potency entry was “inactive”.
Take `CC(C)[C@@H](C)/C=C/[C@@H](C)[C@H]1CC[C@H]2/C(=C/C=C3\C[C@@H](O)CC[C@@H]3C)CCC[C@]12C`: the Potency entry was “inactive”.
Turning to `CCCCCCCC(=O)CC[C@@H]1[C@@H](C/C=C\CCCC(=O)OC(C)C)[C@@H](O)C[C@H]1O`, the Potency entry is “inactive”.
Consider `C#C[C@]1(O)CC[C@H]2[C@@H]3CCC4=C(CCC(=O)C4)[C@H]3CC[C@@]21C`, for which the Potency result was “inactive”.
`CCN(CC)CCOc1ccc(-c2nc3cc(Cl)ccc3s2)cc1`: the Potency entry is “inactive”.
For `O=S(=O)(O)c1cc(O)c2c(N=Nc3ccc(Nc4ccccc4)c4c(S(=O)(=O)O)cccc34)cc(S(=O)(=O)O)cc2c1`, the Potency entry is “inactive”.

The next assay in a line: qHTS assay for small molecule agonists of the p53 signaling pathway - cell viability (AID 651633). Note: nearly all actives have a fitted effect of over 30% in size. Conditions: p53RE-bla HCT-116 viability, ATP luminescence, 16 h; series mostly up to 83.3 µM. Put shortly:
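p53RE-bla cells, seeded at 4,000 per well and rested 5 h at 37 C/5% CO2, received compounds in DMSO for 16 h at 37 C. CellTiter-Glo was then added, and luminescence was read after 30 min at room temperature to gauge cytotoxicity.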
Regarding `[O]=[Bi][O][Bi]=[O]`, the Potency result is “inactive”.
In the case of `CC[C@@]1(O)C[C@H](O[C@H]2C[C@H](N(C)C)[C@H](O[C@H]3C[C@H](O)[C@H](O[C@H]4CCC(=O)[C@H](C)O4)[C@H](C)O3)[C@H](C)O2)c2c(cc3c(c2O)C(=O)c2c(O)cccc2C3=O)[C@H]1C(=O)OC`, the Potency entry was “inactive”.
For the molecule `CC(=C\c1ccccc1)/C=C1/SC(=S)N(CC(=O)O)C1=O`, the Potency entry was “inactive”.
For the molecule `Cc1cc(Nc2ccccc2C(=O)O)ccc1Cl`, the Potency is 7.5 µM (active).
Consider `C=C1C(=O)O[C@H]2[C@H]1CC/C(C)=C\CC[C@@]1(C)O[C@@H]21`, for which the Potency was 29.8 µM (active).
Turning to `C#C[C@]1(O)CC[C@H]2[C@@H]3CCC4=C/C(=N/O)CC[C@@H]4[C@H]3CC[C@@]21CC`, the Potency result was “inactive”.
The same measure, in the same setting: with `Cc1cccc(C)c1Nc1ncccc1C(=O)O` the entry was “inactive”; with `CCCCC(C)(O)C/C=C/[C@H]1[C@H](O)CC(=O)[C@@H]1CCCCCCC(=O)OC` (stereo not given in full), “inactive”; with `CO[C@@H]1[C@@H](O[C@@H]2O[C@H](C)[C@@H](O[C@H]3C[C@@](C)(O)[C@@H](OC(=O)CC(C)C)[C@H](C)O3)[C@H](N(C)C)[C@H]2O)[C@@H](CC=O)C[C@@H](C)C(=O)/C=C/C2OC2C[C@@H](C)OC(=O)C[C@H]1OC(C)=O` (stereo not given in full), “inactive”.
As to `Cc1cc2nc3c(=O)[nH]c(=O)nc-3n(C[C@H](O)[C@H](O)[C@H](O)COP(=O)(O)OP(=O)(O)OC[C@H]3O[C@@H](n4cnc5c(N)ncnc54)[C@H](O)[C@@H]3O)c2cc1C`, the Potency result is “inactive”.
For `NC(=O)OC[C@@H]1[C@H](NC(=O)/C(=N\OCC(=O)O)c2csc(N)n2)C(=O)N1S(=O)(=O)O`, the Potency entry is “inactive”.
Turning to `CCCCCCCCCCCCOCCCN`, the Potency entry was “inactive”.
As to `O=C(O)C1CCCN1` (stereo not given), the Potency result is “inactive”.
As to `CCCCC/C=C\C/C=C\C/C=C\CCCCC(=O)O`, the Potency entry was “inactive”.
Turning to `Nc1nc(=O)n([C@@H]2CS[C@H](CO)O2)cc1F`, the Potency result was “inactive”.

Another assay in a line: qHTS assay for small molecules that induce genotoxicity in human embryonic kidney cells expressing luciferase-tagged ATAD5 - cell viability (AID 651634). Note: nearly all actives have a fitted effect of over 25% in size. Particulars: HEK293T ATAD5-luc cells viability, CellTiter-Fluor, 15.5 h; series mostly up to 83.3 µM. The method in brief: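 HEK293T cells expressing luciferase-tagged ATAD5 were exposed to compound or DMSO for 15.5 hr at 37C, 5% CO2. Viability was then read as live-cell protease activity by CellTiter-Fluor fluorescence after 30 min at 37C.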
For the molecule `CCC(=O)O[C@@H]1CC(=O)O[C@H](C)C/C=C/C=C/[C@H](O)[C@H](C)C[C@H](CC=O)[C@H](O[C@@H]2O[C@H](C)[C@@H](O[C@H]3C[C@@](C)(O)[C@@H](OC(=O)CC)[C@H](C)O3)[C@H](N(C)C)[C@H]2O)[C@H]1OC`, the Potency entry is “inactive”.
The same measure, in the same setting: with `[O]=[Bi][O][Bi]=[O]` the entry was “inactive”.
On the same count and under the same terms, under `CC[C@@]1(O)C[C@H](O[C@H]2C[C@H](N(C)C)[C@H](O[C@H]3C[C@H](O)[C@H](O[C@H]4CCC(=O)[C@H](C)O4)[C@H](C)O3)[C@H](C)O2)c2c(cc3c(c2O)C(=O)c2c(O)cccc2C3=O)[C@H]1C(=O)OC` stands 15 µM (active); under `CC(C)N=c1cc2n(-c3ccc(Cl)cc3)c3ccccc3nc-2cc1Nc1ccc(Cl)cc1`, “inactive”; under `CC(=C\c1ccccc1)/C=C1/SC(=S)N(CC(=O)O)C1=O`, 21.1 µM (active).
`CO[C@H]1C[C@H](O[C@@H]2/C(C)=C/C[C@@H]3C[C@@H](C[C@]4(CC[C@H](C)[C@@H](C5CCCCC5)O4)O3)OC(=O)[C@@H]3C=C(C)/C(=N/O)[C@H]4OC/C(=C\C=C\[C@@H]2C)[C@]43O)O[C@@H](C)[C@@H]1O`: the Potency result is “inactive”.
For `Cc1cc(Nc2ccccc2C(=O)O)ccc1Cl`, the Potency result was “inactive”.
On the same count and under the same terms, under `CN1CCN(CCC=C2c3ccccc3Sc3ccc(S(=O)(=O)N(C)C)cc32)CC1` stands 29.8 µM (active).
For `CCC(=O)c1ccc2c(c1)N(CCCN1CCN(CCO)CC1)c1ccccc1S2`, the Potency was 26.6 µM (active).
Still for that read-out and setting: with `O=C(O)c1c(Cl)c(Cl)c(Cl)c(Cl)c1-c1c2cc(I)c(=O)c(I)c-2oc2c(I)c(O)c(I)cc12` the figure was 26.6 µM (active).
Regarding `Cc1cccc(C)c1Nc1ncccc1C(=O)O`, the Potency result was “inactive”.
For `CCCCC(C)(O)C/C=C/[C@H]1[C@H](O)CC(=O)[C@@H]1CCCCCCC(=O)OC` (stereo not given in full), the Potency entry was “inactive”.
Still for that read-out and setting: with `CC(=O)Nc1ccc(NC(=S)NC(=O)c2ccc(C(C)(C)C)cc2)cc1` the entry was “inactive”; with `CC1(C)S[C@@H]2[C@H](NC(=O)C3(N)CCCCC3)C(=O)N2[C@H]1C(=O)O`, “inactive”; with `C#C[C@]1(O)CC[C@H]2[C@@H]3CCC4=C(CCC(=O)C4)[C@H]3CC[C@@]21C`, “inactive”.
On the same count and under the same terms, with `CCN(CC)CCOc1ccc(-c2nc3cc(Cl)ccc3s2)cc1` the entry was “inactive”; with `NC(=O)OC[C@@H]1[C@H](NC(=O)/C(=N\OCC(=O)O)c2csc(N)n2)C(=O)N1S(=O)(=O)O`, “inactive”.
Same read-out and setting: under `CCCCCCCCCCCCOCCCN` stands “inactive”; under `O=C(O)C1CCCN1` (stereo not given), “inactive”.
As to `CCCCC/C=C\C/C=C\C/C=C\CCCCC(=O)O`, the Potency result was “inactive”.
Regarding `Nc1nc(=O)n([C@@H]2CS[C@H](CO)O2)cc1F`, the Potency entry was “inactive”.
